A selection: hits, their analogues and other compounds. The true share with any hit is near 9.2%.
SMN2 splice enh: increases expression of the SMN2 splice variant | HEK293 SMN2-luciferase splicing reporter, luminescence, 30-36 h | Potency, µM (highest dose often 46.1 µM), for inactives: at the highest dose activity change, positive = activation, hits mostly activators | 210,000 tested, 2.8% active | AID 1458; also: % of control where 0% means no effect; nearly all actives have a fitted effect of over 55% in size
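qHTS luciferase splicing reporter: luminescence rises when SMN2 exon 7 is included in transfected HEK293 cells. Compound exposure lasted 30-36 h at 37C, with 4.5 mM final sodium butyrate as control, followed by a ONE-Glo read.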
Rab9 promoter act: activators of Rab9 promoter; Huh7 Rab9 promoter-luciferase reporter, luminescence, 24 h; Potency, µM (series often up to 9.22 µM), without a hit: at the highest dose activation, negative = inhibition, hits mostly activators; 320,000 tested, 2.8% active; AID 485297; also: % of control where 0% means no effect; nearly all actives have a fitted effect of over 60% in size
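Luciferase signal after 10 min detection reagent at ambient indicates Rab9 promoter upregulation; stably transfected Huh7 cells were treated 24 h with compound in DMSO at 37 °C, 5% CO2.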
FLuc counter: firefly luciferase modulation, counter-screen for miR-21 project | P08659 | 360,000 tested, 6.9% active | Potency, µM (doses to about 57.5 µM), without a hit: top-dose activity change, negative = inhibition, actives largely listed as inhibitors | AID 588342 | purified FLuc, Km substrates, luminescence inhibition;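 also: plate controls were vehicle for no effect and reference inhibitor for full effect; nearly all actives have a fitted effect of over 55% in size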
Target sequence (P08659 whole entry, looked up): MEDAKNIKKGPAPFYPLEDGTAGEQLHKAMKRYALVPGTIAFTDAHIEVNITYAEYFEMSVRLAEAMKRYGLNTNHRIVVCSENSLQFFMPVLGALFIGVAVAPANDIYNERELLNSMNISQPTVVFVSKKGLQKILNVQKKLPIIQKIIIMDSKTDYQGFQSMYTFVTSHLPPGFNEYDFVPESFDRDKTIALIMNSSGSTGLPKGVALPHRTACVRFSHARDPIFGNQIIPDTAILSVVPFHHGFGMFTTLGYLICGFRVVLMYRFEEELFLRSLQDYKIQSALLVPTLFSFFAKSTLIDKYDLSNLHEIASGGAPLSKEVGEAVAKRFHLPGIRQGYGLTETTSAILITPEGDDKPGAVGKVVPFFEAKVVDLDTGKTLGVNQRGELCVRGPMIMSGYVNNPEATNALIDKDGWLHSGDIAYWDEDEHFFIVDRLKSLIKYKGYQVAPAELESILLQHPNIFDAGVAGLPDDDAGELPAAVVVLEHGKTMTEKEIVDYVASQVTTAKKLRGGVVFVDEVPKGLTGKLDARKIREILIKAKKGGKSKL
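Biochemical qHTS of compounds, final roughly 60 µM downward over six points, against 10 nM purified firefly luciferase using Km concentrations of substrates (10 uM D-luciferin, 10 uM ATP) in Tris acetate pH 7.5 buffer; luminescence output.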
NPC1 prom act: NPC1 promoter activation | Huh7 NPC1 promoter luciferase reporter, 24 h | Potency, µM (doses to about 9.22 µM), without a hit: at the highest dose activation, most hits filed as activators | 320,000 tested, 2.4% active; also: % of control where 0% means no effect; nearly all actives have a fitted effect of over 60% in size
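Compounds in DMSO were transferred onto Huh7 NPC1-luciferase reporter cells pre-incubated 2 h; after 24 h at 37 °C, Amplite reagent was dispensed and luminescence recorded 10 min later.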
ELG1 genotoxic: genotoxicity induction in ELG1-luciferase HEK293T cells. Potency, µM (series often up to 46 µM), inactives show at the highest dose activity change, positive = activation, usual class: activators. 330,000 tested, 1.3% active. HEK293T ELG1-luciferase reporter, luminescence, 16 h; also: % of control where 0% means no effect; nearly all actives have a fitted effect of over 60% in size
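HEK293T cells expressing luciferase-tagged ELG1 were exposed to compound or DMSO vehicle for 16 hr at 37 °C and 5% CO2. Luciferase activity was then measured with ONE-Glo after 30 min at room temperature.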
ELG1 repair inh: inhibitors of ELG1-dependent DNA repair in HEK293T cells; HEK293T ELG1-luciferase reporter, luminescence, 16 h; DNA damage induced by 5-fluorouridine; Potency, µM (titrated, usually from 46.1 µM), without a hit: at the top dose activity change, negative = inhibition, usual class: inhibitors; 330,000 tested, 2.3% active; also: % is scaled to controls: 0 for no effect and ±100 for the full control effect; nearly all actives have a fitted effect of over 55% in size
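HEK293T cells expressing luciferase-tagged ELG1 (2,000/well) received 5-Fluorouridine plus compound or DMSO for 16 hr at 37 °C. Luciferase was read by ONE-Glo luminescence after 30 min at room temperature.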
Active calls of the source: *; ? = inconclusive; · = no result shown. Calls follow the shape of the dose curve; as a rule, active = well fitted curve in the direction sought with a large enough effect; inconclusive = small, poorly fitted or top-dose-only effect, or another doubt; inactive = no such curve, though single readings can be large; an effect the other way counts as inactive or inconclusive. Potency is read from the fitted curve at half-maximal effect.

SMILES | SMN2 splice enh | Rab9 promoter act | FLuc counter | NPC1 prom act | ELG1 genotoxic | ELG1 repair inh
O=C(Nc1c(C(=O)N2CCN(c3ccccc3)CC2)oc2ccccc12)c1ccc(Br)o1 | · | · | -2% | · | · | ·
O=C(c1cn(-c2ccccc2)nc1-c1ccccc1)N1CCOCC1 | -21% | 2% | ? | -1% | -3% | 13%
O=C(COc1ccc(Br)cc1)NCC1COc2ccccc2O1 (configuration not stated) | · | -1% | 4% | -4% | 0% | ?
CCOc1ccc(Nc2nc(-c3sc(N)nc3C)cs2)cc1 | · | 26% | 15µM* | ? | 10% | 4%
CC(NC(=O)CSc1nnc(-c2cccnc2)n1N)c1ccccc1 (configuration not stated) | 10% | 2% | -3% | 2% | 0% | 2%
NC(=O)C1(NC(=O)[C@@H]2CC3(CC(c4cccc(NC(=O)[C@@H]5CCC(=O)N5)c4)=NO3)CN2C(=O)c2ccccc2)CC1 (some centres not stated) | -10% | 6% | -2% | 2.2µM* | 0% | 14%
Cc1ccc(C(=O)COC(=O)CNC(=O)c2cccs2)cc1 | -10% | · | -20% | · | · | ·
CC(=O)Nc1cccc(/C(C)=N/NC(=S)NC(C)C)c1 | 24% | 29% | 24µM* | 16% | 4% | ?
CNc1ccc(Br)cc(C(=O)/C=C/c2ccc(Cl)cc2Cl)c1=O | · | -32% | ? | -10% | -10% | ?
O=c1[nH]c2ccc(Cl)cc2c(O)c1-c1ccccc1 | 8% | -3% | 9.5µM* | 1% | 1% | ?
O=C(NCC(=O)N1CCN(S(=O)(=O)c2cccs2)CC1)c1ccc(Cl)cc1 | 12% | -5% | 4% | -1% | -1% | 12%
COc1ccc(Br)c(C(=O)Nc2nc3ccccc3[nH]2)c1 | · | ? | -12% | ? | 24% | ?
O=C(O)c1cccc(NC(=O)c2ccccc2NC(=O)c2cccc([N+](=O)[O-])c2)c1 | · | 2% | ? | 0% | -1% | 0%
O=C(Nc1sc2c(c1C(=O)O)CCCC2)c1ccc(Cl)cc1 | · | 27% | 19µM* | 25% | -2% | ?
C(=C\c1ccccc1)/CSc1ccccn1 | 24% | 3.5µM* | 12µM* | ? | 17% | ?
O=C(Nc1ccncc1)c1ccc(-c2ccccc2)cc1 | -8% | -28% | ? | -10% | -16% | 1.8µM*
O=C(O)c1cc(-c2ccco2)nc2cc3ccccc3cc12 | · | 22% | 8.5µM* | 16% | 10% | ?
CCCc1ccc2oc(C(=O)N(C)Cc3ccn[nH]3)c(C)c2c1 | · | ? | 15µM* | ? | 18µM* | ?
N#C/C(=C/c1ccc(-c2cc(C(=O)O)cc(C(=O)O)c2)o1)c1nc2ccccc2s1 | 13% | -3% | 2.1µM* | -2% | -3% | 21%
Nc1ccc(-c2ccc(C(=O)O)s2)cn1 | 14% | 2% | 19µM* | 8% | 2% | ?
Brc1ccc(-c2nc(-c3cccnc3)no2)o1 | ? | 2.8µM* | 17µM* | 4µM* | ? | ?
CCOc1ccc(CN(C)C(=O)c2ccc3ccccc3n2)cc1 | · | ? | 2% | 4% | 1% | 8%
O=C(c1cc2ccccc2oc1=O)N(Cc1cccc(Cl)c1)C1CCS(=O)(=O)C1 (configuration not stated) | 3% | · | 0% | · | · | ·
CCCCCC1C(=O)C[C@@H]2CCN3C(=O)CCC[C@H]1[C@H]23 (some centres not stated) | · | · | · | · | 5% | 1%
COc1ccc(C2CC(=O)N(CC(=O)Nc3cccc(C)c3C)c3ccccc3S2)cc1OC (configuration not stated) | -2% | · | -8% | · | · | ·
SMILES | SMN2 splice enh | Rab9 promoter act | FLuc counter | NPC1 prom act | ELG1 genotoxic | ELG1 repair inh
Cc1cc(C(=O)COC(=O)CN(C)S(=O)(=O)c2ccc(Cl)cc2)c(C)n1CC1CCCO1 (configuration not stated) | -7% | 1% | 19µM* | 9% | 1% | 1%
O=C(Nn1c(-c2ccncc2)nc2ccccc2c1=O)c1ccc([N+](=O)[O-])cc1Cl | 0% | 1% | 4% | 0% | 0% | -2%
COc1cc(Cl)ccc1OCc1cc(C(=O)N(C)CC2CCCCO2)no1 (configuration not stated) | · | 4µM* | 19µM* | 3.5µM* | ? | ?
C[C@@H](C(=O)Nc1ccc2c(c1)OCCO2)n1nnc2ccccc2c1=O | · | 3.5µM* | 8.5µM* | 3.5µM* | ? | ?
O=C(OCC#CCSc1nnc(-c2ccccc2)o1)c1cc2ccccc2o1 | -15% | -4% | -7% | 11% | 12% | ?
CN(C)CCCNc1cc(C(C)(C)C)nc2c(-c3ccccc3)cnn12 | · | 4µM* | 8.5µM* | 3.5µM* | ? | ?
CCn1c(C)cc(C(=O)COC(=O)c2ccccc2[N+](=O)[O-])c1C | · | · | · | · | -6% | ?
CCCc1cc(=O)n2[nH]c(-c3cccc(Br)c3)cc2n1 | · | ? | 5.4µM* | 2.8µM* | ? | ?
CCC(NC(=O)CCC(=O)N1CCN(S(=O)(=O)c2ccc(C)cc2)CC1)c1ccc(C)cc1 (configuration not stated) | · | -7% | 1% | -10% | -1% | -24%
CC(=O)N/C(=C\c1ccccc1)C(=O)OCC(=O)Nc1cc(S(=O)(=O)N(C)C)ccc1C | · | 2% | 3% | 0% | -1% | 4%
O=C(Nc1ccccn1)c1cc2ccccc2o1 | 0.71µM* | 0.56µM* | 0.3µM* | ? | ? | ?
Cc1ccc(-c2csc(NC(=O)c3ccc4c(=O)n5c(nc4c3)CCCCC5)n2)cc1 | · | -7% | ? | -5% | -11% | 2.9µM*
O=C(Nc1n[nH]c(C2CCCCC2)n1)C1CCCCC1 | 0.11µM* | 15% | -12% | 11% | 21µM* | ?
COc1cc(C(=O)Nc2ccccc2N2CCCCC2)cc(OC)c1OC | · | 2% | -1% | -7% | -3% | 21µM*
Nc1cc(Cl)nnc1Cl | · | -9% | -2% | 2% | -2% | 14%
CC(NCc1ccc(S(N)(=O)=O)cc1)C(=O)Nc1cc([N+](=O)[O-])ccc1Cl (configuration not stated) | -8% | -2% | -2% | -6% | -1% | -1%
CCCC12CN3CC(C)(CN(C1)C3c1cn(CC)c3ccccc13)C2=O (configuration not stated) | 11% | · | -3% | · | · | ·
CCc1ccccc1NC(=O)c1cccc(NC(=O)/C=C/c2ccco2)c1 | 11% | ? | 3µM* | 1% | -2% | ?
Cc1ccc(O)c(NC(=O)c2cc(-c3ccc4c(c3)OCO4)on2)c1 | 17% | · | ? | · | · | ·
CCC/C=C(\CCC)C(NC(=O)c1ccccc1)c1ccccc1 (configuration not stated) | -10% | · | · | · | · | ·

Screening data from PubChem BioAssay.
